Several values for one entry are separate records, joined by “and”; a condition that tells them apart may be missing. Equal values may be shown once. Screen size: about 5,500 compounds; about 2,000 (36%) were called active. Another 18% or so got no clear call; they are omitted. No stated cut-off is given here; in the data, active means normalized growth mostly below about 0.91 (no sharp cut-off); inconclusive means no clear call, values can overlap the other calls; inactive means mostly above about 0.92. This is one part of the list. Some compounds were tested as several samples or in several runs, with calls that do not always agree.
Assay: chemical genetic growth profiling, strain panel (AID 1159580);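 further: tested at 20 µM; growth read once vehicle control cultures reached saturation at 30 °C; 1 = growth at the plate median or of vehicle wells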
Conditions: S. cerevisiae deletion strains, growth OD

CN1C2CCC1CC(OC(c1ccccc1)c1ccccc1)C2 (stereo not given)
normalized growth (locus YAL013W, strain DEP1, stronger effect = lower value): 0.825 (active) and 1.01 (inactive) | normalized growth (locus YAL021C, strain ccr4, stronger effect = lower value): 0.963 (inactive) | normalized growth (locus YAL026C, strain drs2, stronger effect = lower value): 0.975 (inactive) | normalized growth (locus YAL030W, strain snc1, stronger effect = lower value): 0.985 (inactive) | normalized growth (locus YAL040C, strain CLN3, stronger effect = lower value): 0.98 (inactive) | normalized growth (locus YBL061C, strain skt5, stronger effect = lower value): 0.989 (inactive) | normalized growth (locus YBR009C, strain hhf1, stronger effect = lower value): 0.968 (inactive) | normalized growth (locus YBR021W, strain FUR4, stronger effect = lower value): 1.02 (inactive) | normalized growth (locus YBR023C, strain chs3, stronger effect = lower value): 0.994 (inactive) | normalized growth (locus YBR171W, strain sec66, stronger effect = lower value): 0.977 (inactive) | normalized growth (locus YBR229C, strain ROT2, stronger effect = lower value): 0.989 (inactive) | normalized growth (locus YBR231C, strain swc5, stronger effect = lower value): 0.998 (inactive) | normalized growth (locus YBR279W, strain paf1, stronger effect = lower value): 0.967 (inactive) | normalized growth (locus YCL011C, strain gbp2, stronger effect = lower value): 0.982 (inactive) | normalized growth (locus YCL016C, strain dcc1, stronger effect = lower value): 0.969 (inactive) | normalized growth (locus YCL029C, strain bik1, stronger effect = lower value): 0.98 (inactive) | normalized growth (locus YCL069W, strain vba3, stronger effect = lower value): 0.989 (inactive) | normalized growth (locus YCR088W, strain abp1, stronger effect = lower value): 0.998 (inactive) | normalized growth (locus YDL005C, strain med2, stronger effect = lower value): 0.977 (inactive) | normalized growth (locus YDL035C, strain GPR1, stronger effect = lower value): 0.894 (inactive) | normalized growth (locus YDL040C, strain nat1, stronger effect = lower value): 0.992 (inactive) | normalized growth (locus YDL074C, strain BRE1, stronger effect = lower value): 0.665 (active) | normalized growth (locus YDL101C, strain DUN1, stronger effect = lower value): 0.914 (inactive) | normalized growth (locus YDL134C, strain PPH21, stronger effect = lower value): 0.924 (inactive) | normalized growth (locus YDL185W, strain tfp1, stronger effect = lower value): 0.969 (inactive) | normalized growth (locus YDL192W, strain arf1, stronger effect = lower value): 0.986 (inactive) | normalized growth (locus YDR001C, strain nth1, stronger effect = lower value): 0.989 (inactive) | normalized growth (locus YDR069C, strain doa4, stronger effect = lower value): 0.981 (inactive) | normalized growth (locus YDR101C, strain arx1, stronger effect = lower value): 1 (inactive) | normalized growth (locus YDR137W, strain rgp1, stronger effect = lower value): 1.01 (inactive) | normalized growth (locus YDR150W, strain NUM1, stronger effect = lower value): 1.01 (inactive) | normalized growth (locus YDR159W, strain sac3, stronger effect = lower value): 0.976 (inactive) | normalized growth (locus YDR162C, strain NBP2, stronger effect = lower value): 0.778 (active) | normalized growth (locus YDR195W, strain ref2): 0.975 (inactive) | normalized growth (locus YDR297W, strain sur2, stronger effect = lower value): 0.981 (inactive) | normalized growth (locus YDR318W, strain mcm21, stronger effect = lower value): 0.982 (inactive) | normalized growth (locus YDR334W, strain swr1, stronger effect = lower value): 0.999 (inactive) | normalized growth (locus YDR335W, strain msn5, stronger effect = lower value): 0.986 (inactive) | normalized growth (locus YDR363W, strain ESC2, stronger effect = lower value): 1 (inactive) | normalized growth (locus YDR388W, stronger effect = lower value): 0.972 (inactive) | normalized growth (locus YDR392W, strain spt3, stronger effect = lower value): 0.87 (inactive) | normalized growth (locus YDR502C, strain sam2, stronger effect = lower value): 0.964 (inactive) | normalized growth (locus YEL003W, strain gim4, stronger effect = lower value): 0.983 (inactive) | normalized growth (locus YEL037C, strain rad23, stronger effect = lower value): 0.977 (inactive) | normalized growth (locus YEL061C, strain CIN8 (second series), stronger effect = lower value): 0.988 (inactive) | normalized growth (locus YEL061C, strain CIN8, stronger effect = lower value): 0.983 (inactive) | normalized growth (locus YER002W, strain NOP16, stronger effect = lower value): 0.989 (inactive) | normalized growth (locus YER015W, strain faa2, stronger effect = lower value): 0.99 (inactive) | normalized growth (locus YER016W, strain bim1, stronger effect = lower value): 0.949 (inactive) | normalized growth (locus YER110C, stronger effect = lower value): 0.974 (inactive) | normalized growth (locus YER111C, strain swi4, stronger effect = lower value): 1 (inactive) | normalized growth (locus YER155C, strain BEM2 (second series), stronger effect = lower value): 0.985 (inactive) | normalized growth (locus YER155C, strain BEM2, stronger effect = lower value): 0.805 (active) | normalized growth (locus YER167W, strain BCK2, stronger effect = lower value): 0.939 (inactive) | normalized growth (locus YFR010W, strain ubp6, stronger effect = lower value): 0.973 (inactive) | normalized growth (locus YGL078C, strain dbp3, stronger effect = lower value): 0.98 (inactive) | normalized growth (locus YGL086W, strain mad1, stronger effect = lower value): 0.951 (inactive) | normalized growth (locus YGL167C, strain pmr1, stronger effect = lower value): 0.996 (inactive) | normalized growth (locus YGL173C, strain kem1, stronger effect = lower value): 0.982 (inactive) | normalized growth (locus YGL227W, strain vid30, stronger effect = lower value): 1 (inactive) | normalized growth (locus YGL240W, strain doc1, stronger effect = lower value): 1.02 (inactive) | normalized growth (locus YGL248W, strain PDE1, stronger effect = lower value): 0.842 (active) | normalized growth (locus YGL253W, strain hxk2, stronger effect = lower value): 0.999 (inactive) | normalized growth (locus YGR078C, strain PAC10, stronger effect = lower value): 0.802 (active) and 1.01 (inactive) | normalized growth (locus YGR135W, strain pre9, stronger effect = lower value): 0.936 (inactive) | normalized growth (locus YGR252W, strain gcn5, stronger effect = lower value): 0.895 (inactive) | normalized growth (locus YHR013C, strain ard1, stronger effect = lower value): 0.924 (inactive) | normalized growth (locus YHR027C, strain rpn1, stronger effect = lower value): 0.985 (inactive) | normalized growth (locus YHR030C, strain SLT2, stronger effect = lower value): 0.839 (active) | normalized growth (locus YHR079C, strain IRE1 (second series), stronger effect = lower value): 0.977 (inactive) | normalized growth (locus YHR094C, strain hxt1, stronger effect = lower value): 0.977 (inactive) | normalized growth (locus YHR129C, strain ARP1, stronger effect = lower value): 0.87 (active) | normalized growth (locus YHR142W, strain chs7, stronger effect = lower value): 0.968 (inactive) | normalized growth (locus YHR200W, strain rpn10, stronger effect = lower value): 0.981 (inactive) | normalized growth (locus YIL066C, strain RNR3, stronger effect = lower value): 0.952 (inactive) | normalized growth (locus YIL073C, strain SPO22, stronger effect = lower value): 0.804 (inactive) | normalized growth (locus YIL125W, strain kgd1, stronger effect = lower value): 0.982 (inactive) | normalized growth (locus YIR030C, strain dcg1, stronger effect = lower value): 0.986 (inactive) | normalized growth (locus YJL092W, strain hpr5, stronger effect = lower value): 0.99 (inactive) | normalized growth (locus YJL095W, strain BCK1 (second series), stronger effect = lower value): 0.987 (inactive) | normalized growth (locus YJL095W, strain BCK1, stronger effect = lower value): 0.723 (active) | normalized growth (locus YJL115W, strain asf1, stronger effect = lower value): 0.98 (inactive) | normalized growth (locus YJL129C, strain trk1, stronger effect = lower value): 0.975 (inactive) | normalized growth (locus YJL134W, strain LCB3, stronger effect = lower value): 0.997 (inactive) | normalized growth (locus YJL154C, strain vps35, stronger effect = lower value): 0.975 (inactive) | normalized growth (locus YJL164C, strain tpk1, stronger effect = lower value): 0.979 (inactive) | normalized growth (locus YJL166W, strain qcr8, stronger effect = lower value): 1.01 (inactive) | normalized growth (locus YJL168C, strain set2, stronger effect = lower value): 0.985 (inactive) | normalized growth (locus YJL187C, strain SWE1 (second series), stronger effect = lower value): 0.888 (inactive) | normalized growth (locus YJL187C, strain SWE1, stronger effect = lower value): 0.989 (inactive)

Source: PubChem BioAssay AID1159580 (chemical genetic matrix, 2015)
